# Experimental data published in PubChem BioAssay AID1035475 (Broad Institute, 2014).
# Results with a measured potency or affinity are listed apart. Records with an inconclusive call do not appear. Activity calls are given as the source filed them.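 Rule for the calls: active = fluorescent signal drops by 40% or more, counted as a hit; inconclusive = no clear call, values can overlap the other calls; inactive = the rest, including any activity in the opposite direction.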
# Experiment: inhibitors of fibronectin matrix deposition, dose response, AH1F cells, Alexa488-FN fluorescence, cherry-picks (AID 1035475);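 note: AH1F fibroblasts incorporating labeled fibronectin into their extracellular matrix; 0% = neutral control wells and -100% = wells without labeled fibronectin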
# Conditions: AH1F fibroblasts, overnight; series mostly up to 35 µM; activity change, negative = inhibition: at the top concentration
row,Structure (SMILES),"activity change, negative = inhibition"
1,CC(C)NC(=O)N(C)C[C@H]1Oc2ccc(NC(=O)CCN3CCOCC3)cc2C(=O)N([C@H](C)CO)C[C@@H]1C,10.8% (inactive)
2,COc1cccc(-c2ccc3c(c2)[C@H]2[C@H](CCN2S(=O)(=O)c2cccc(OC)c2)[C@@H](CO)N3)c1,-7.81% (inactive)
3,O=C(NCCS(=O)(=O)N1CCN(c2ccc(F)cc2)CC1)c1ccc(Br)o1,-2.3% (inactive)
4,C[C@H]1CN([C@@H](C)CO)C(=O)c2cc(-c3ccccc3)cnc2O[C@@H]1CN(C)C(=O)c1cccc(F)c1,18.6% (inactive)
5,CCCCNC(=O)Nc1nc2ccc(CC)cc2s1,-10.3% (inactive)
6,CO[C@H]1CN(C)C(=O)c2cc(NC(=O)Nc3cc(Cl)cc(Cl)c3)ccc2OC[C@H](C)NC[C@H]1C,9.38% (inactive)
7,C[C@H](O)C#Cc1ccc2c(c1)O[C@H](CN(C)C)[C@@H](C)CN([C@H](C)CO)S2(=O)=O,38.2% (inactive)
8,Cc1cccc(NC(=O)Nc2ccc(S(=O)(=O)Nc3onc(C)c3C)cc2)c1,-8.12% (inactive)
9,O=C(CSc1nc2ncc(Cl)cc2[nH]1)c1c[nH]c2ccccc12,-35.1% (inactive)
10,COC(=O)C[C@H]1CC[C@H]2[C@@H](COc3ccc(NC(=O)Cc4cccs4)cc3C(=O)N2C)O1,28% (inactive)
11,Cc1ccc(S(=O)(=O)N2CC[C@H]3[C@H](CO)Nc4ccc(-c5cccc(C(=O)N(C)C)c5)cc4[C@H]32)cc1,-23.6% (inactive)
12,CCN(Cc1ccncc1)C(=O)c1ccc2c(c1)S(=O)(=O)c1ccccc1C2=O,-11.4% (inactive)
13,C[C@H](CO)N1C[C@H](C)[C@@H](CN(C)C(=O)c2cccc(F)c2)Oc2ncc(-c3ccccc3)cc2C1=O,20.2% (inactive)
14,Cn1cnc(S(=O)(=O)N2CCN(c3ccccc3)CC2)c1,-23.9% (inactive)
15,COC(=O)C[C@@H]1CC[C@@H]2[C@@H](COc3ccc(NC(=O)Cc4cccs4)cc3C(=O)N2C)O1,1.6% (inactive)
16,CCCCOc1ccc(C(C)NC(=O)C2CCCN(S(=O)(=O)CCC)C2)cc1 (stereo not given),4.21% (inactive)
17,C[C@H](CO)N1C[C@H](C)[C@@H](CN(C)C(=O)Nc2cccc3ccccc23)Oc2c(NC(=O)Nc3ccc(C(F)(F)F)cc3)cccc2C1=O,22.4% (inactive)
18,CO[C@H]1CN(C)C(=O)c2cc(NC(=O)Nc3cc(Cl)cc(Cl)c3)ccc2OC[C@H](C)NC[C@@H]1C,6.15% (inactive)

row,Structure (SMILES),"activity change, negative = inhibition"
1,Cc1ccc(NC(=O)COC(=O)c2cc(Cl)ccc2[N+](=O)[O-])c(C)c1,-12.9% (inactive)
2,CO[C@H]1CN(C)C(=O)c2cc(NC(C)=O)ccc2OC[C@@H](C)N(C(=O)CN2CCOCC2)C[C@H]1C,43.6% (inactive)
3,CO[C@@H]1CN(C)C(=O)c2cc(NC(=O)Nc3ccc(Cl)c(Cl)c3)ccc2OC[C@H](C)NC[C@@H]1C,28.4% (inactive)
4,CO[C@H]1CN(C)C(=O)c2cc(NC(=O)Nc3cc(Cl)cc(Cl)c3)ccc2OC[C@@H](C)NC[C@H]1C,-22.9% (inactive)
5,Cc1cccc(NC(=O)c2ccc(S(=O)(=O)N3CCCCC3)cc2)n1,-12.8% (inactive)
6,Cc1ccc(Nc2nnc(SCc3ccccc3)s2)cc1,-41% (inactive)
7,N#C[C@@H]1[C@@H](c2ccccc2C2=CCCCC2)[C@H](CO)N1S(=O)(=O)c1ccccc1,23.1% (inactive)
8,O=C(Nc1ccccc1F)N1C[C@H]2[C@@H](c3ccccc31)[C@@H](CO)N2C(=O)C1CC1,25.7% (inactive)
9,C[C@H](CO)N1C[C@H](C)[C@@H](CN(C)Cc2ccc(-c3ccccc3)cc2)Oc2ccc(NC(=O)C3CCCCC3)cc2C1=O,20.7% (inactive)
10,S=C(NCC1CCCO1)Nc1ccc(Cl)cc1Cl (stereo not given),-11% (inactive)
11,O=C(c1cccnc1)N1C[C@H]2[C@@H](c3ccccc31)[C@H](CO)N2CC1CCCC1,40.5% (inactive)
12,C[C@H](O)C#Cc1ccc2c(c1)O[C@H](CN(C)C)[C@H](C)CN([C@@H](C)CO)S2(=O)=O,28% (inactive)
13,COc1ccc(CN(C2CCCC2)S(=O)(=O)c2ccc(-n3cnnn3)cc2)cc1OC,-21.3% (inactive)
14,COc1cccc(CNC(=O)CCc2nnc3ccc(NCCCN4CCCC4=O)nn23)c1,-9.03% (inactive)
15,C[C@@H]1CN([C@@H](C)CO)C(=O)c2cc(NC(=O)CCCN(C)C)ccc2O[C@@H]1CN(C)Cc1ccc(-c2ccccc2)cc1,22.1% (inactive)
16,O=S(=O)(c1ccccc1F)N1CC[C@@H]2[C@H]1c1cc(-c3cccc(F)c3)ccc1N[C@@H]2CO,30.4% (inactive)
17,CCc1ccc(NC(=O)CSc2nnc(-c3ccco3)o2)cc1,-11.6% (inactive)
